FGF22 binding: binders of recombinant human FGF22 by thermal shift | activity (Tm shift, normalised), % at 9.99 µM | hit rate 1.5% among 340,000 | SYPRO orange fluorescence; percent of sucrose octasulfate shift, DMSO zero | Q9HCT0;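 active means mean Tm shift, scaled 0 neutral to 100 positive control, at about 1.3% or above, every replicate too, limit read from the data; inconclusive means no clear call, values can overlap the other calls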
ERAP1 HTS inh: inhibitors of human ERAP1 aminopeptidase; hit rate 0.15% among 340,000; recombinant ERAP1, Leu-AMC fluorescence, 60 min; inhibition, % at 10.7 µM;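 active means mean replicate inhibition of at least 30%, or all replicates individually reaching that 30% level; inactive means mean below 30% and not every replicate reaching it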;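 further: 0% = neutral control wells and 100% = L-leucinethiol positive control wells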
Target sequence (Q9NZ08 whole entry, looked up): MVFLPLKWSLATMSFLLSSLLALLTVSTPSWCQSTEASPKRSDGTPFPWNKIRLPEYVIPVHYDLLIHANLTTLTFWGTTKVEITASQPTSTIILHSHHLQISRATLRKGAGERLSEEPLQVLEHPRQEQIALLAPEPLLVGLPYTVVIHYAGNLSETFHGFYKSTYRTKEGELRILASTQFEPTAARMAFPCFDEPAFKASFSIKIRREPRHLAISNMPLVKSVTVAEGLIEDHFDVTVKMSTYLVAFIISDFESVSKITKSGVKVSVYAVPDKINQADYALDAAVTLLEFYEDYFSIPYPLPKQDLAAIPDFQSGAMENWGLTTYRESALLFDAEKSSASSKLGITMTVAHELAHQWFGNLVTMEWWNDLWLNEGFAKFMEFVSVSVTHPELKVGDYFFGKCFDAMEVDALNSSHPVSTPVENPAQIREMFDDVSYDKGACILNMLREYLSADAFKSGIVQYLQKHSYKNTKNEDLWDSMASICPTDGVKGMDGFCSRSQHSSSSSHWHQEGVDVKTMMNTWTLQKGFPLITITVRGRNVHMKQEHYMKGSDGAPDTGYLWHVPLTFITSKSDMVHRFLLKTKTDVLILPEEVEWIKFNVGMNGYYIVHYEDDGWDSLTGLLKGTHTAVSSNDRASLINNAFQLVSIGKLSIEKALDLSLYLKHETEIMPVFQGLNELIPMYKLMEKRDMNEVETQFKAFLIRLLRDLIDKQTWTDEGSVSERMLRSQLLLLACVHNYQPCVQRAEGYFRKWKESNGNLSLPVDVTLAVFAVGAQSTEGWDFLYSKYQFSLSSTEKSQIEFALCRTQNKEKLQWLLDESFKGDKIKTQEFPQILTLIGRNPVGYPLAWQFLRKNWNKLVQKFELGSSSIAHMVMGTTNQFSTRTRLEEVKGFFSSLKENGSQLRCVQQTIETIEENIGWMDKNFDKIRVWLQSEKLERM
RAD52 inh: RAD52 (human) annealing inhibition; P43351; recombinant RAD52 DNA annealing, FRET fluorescence; inhibition, % at 18.7 µM; hit rate 0.46% among 360,000;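 active means every replicate showing at least 50% inhibition; inconclusive means mean inhibition at least 50% but not in every replicate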
DENV2 CPE: inhibitors of DENV2 cytopathic effect. CPE inhibition, % at 9.99 µM. hit rate 1.7% among 350,000. AID 651640. DENV2-infected cells, cytopathic effect rescue, plate reader; in the data active means CPE inhibition above about 20%, passing the limit was not always enough; inconclusive means no clear call, values can overlap the other calls; tested in BHK-21 cells;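 further: 0% = median of neutral control wells and 100% = median of positive control wells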
AF4-AF9 inh: MLL-AF4/AF9 protein interaction inhibition; inhibition, % at 10 µM; hit rate 0.47% among 350,000; AlphaScreen, biotin-AF4 peptide binding to FLAG-AF9; P42568; AID 651704;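 active means every replicate reaching a set inhibition limit, whatever the replicate mean, cut at about 25% in these data; inconclusive means mean inhibition reaches that limit but some replicates miss it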;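 further: 0% = plate neutral control median and 100% = total signal loss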
* = called active by the depositor. Rows were chosen to be rich in hits. Some 4% of all compounds tested hit in one or more screens of this group.

COCC(=O)N1[C@H](CO)[C@H](c2ccccc2-c2ccccc2)[C@@H]1C#N was read as FGF22 binding 0, ERAP1 HTS inh 2, RAD52 inh -9, DENV2 CPE 45* and AF4-AF9 inh -3.
COc1cccc(S(=O)(=O)Nc2ccc3c(c2)C(=O)N(C)[C@H]2CC[C@@H](CC(=O)O)O[C@H]2CO3)c1 was read as FGF22 binding 0 and DENV2 CPE 16.
`COc1ccc(S(=O)(=O)Nc2ccc3c(c2)C(=O)N([C@@H](C)CO)C[C@@H](C)[C@H](CN(C)S(=O)(=O)c2ccc(Cl)cc2)O3)cc1` gave FGF22 binding 0 and DENV2 CPE 85*.
Screening CCOC(=O)C1=CCN(S(=O)(=O)c2ccc(F)cc2)C1c1cccc(Cl)c1 (stereo not given) returned FGF22 binding 41, ERAP1 HTS inh 9, RAD52 inh -25, DENV2 CPE 84* and AF4-AF9 inh 2.
Screening CCCC#Cc1cnc2c(c1)C(=O)N([C@@H](C)CO)C[C@H](C)[C@H](CN(C)C(=O)Nc1ccc(OC)cc1)O2 returned FGF22 binding 0, ERAP1 HTS inh 0, RAD52 inh 3, DENV2 CPE 2 and AF4-AF9 inh 2.
Screening CN1c2ccc(C3=CCCCC3)cc2[C@@H]2[C@@H](CCN2C(=O)C2CCCCC2)[C@@H]1CO returned RAD52 inh 8, DENV2 CPE 10 and AF4-AF9 inh inconclusive.
Cc1ccc(S(=O)(=O)Nc2cccc(C(=O)NCCCn3ccnc3)c2)cc1F was read as FGF22 binding 0, ERAP1 HTS inh -2, RAD52 inh 0, DENV2 CPE 54* and AF4-AF9 inh -3.
O=C(c1ccccc1)N1CC2(C1)[C@H](c1ccccc1)[C@@H](CO)N2C(=O)CC1CC1 was read as FGF22 binding 0, ERAP1 HTS inh 0, RAD52 inh -13, DENV2 CPE 26* and AF4-AF9 inh -2.
O=C(Nc1ccccc1F)Nc1ccccc1F was read as FGF22 binding 44*, ERAP1 HTS inh -1, RAD52 inh 6, DENV2 CPE -5 and AF4-AF9 inh -1.
For C#CCOCCOCCOCCNc1nc(N2CCOCC2)nc(N2CCN(C(=O)[C@H](Cc3ccc(O)cc3)n3cc([C@@H](N)CC(C)C)nn3)CC2)n1 the results were FGF22 binding 0, RAD52 inh -10, DENV2 CPE 20* and AF4-AF9 inh 9.
Screening O=C(/C=C/c1cccc([N+](=O)[O-])c1)Nc1cccc(NC(=O)c2ccco2)c1 returned FGF22 binding 0, ERAP1 HTS inh -3, RAD52 inh -24, DENV2 CPE -6 and AF4-AF9 inh 4.
`O=C(CC(F)(F)F)N1C[C@H]2[C@@H](c3ccccc31)[C@@H](CO)N2Cc1cccnc1` gave FGF22 binding 0, ERAP1 HTS inh -1, RAD52 inh -32, DENV2 CPE 27* and AF4-AF9 inh -1.
For COc1cc(C(=O)NCCc2ccc3c(c2)OCO3)cc(OC)c1OC the results were FGF22 binding 44*, ERAP1 HTS inh -1, RAD52 inh -1, DENV2 CPE -1 and AF4-AF9 inh -16.
CC1=NN(c2ccc(Cl)c(C(=O)O)c2)C(=O)C1 was read as FGF22 binding 0, ERAP1 HTS inh 8, RAD52 inh -12, DENV2 CPE -6 and AF4-AF9 inh 3.
Screening COc1cc(/C=C/C(=O)O)cc(S(=O)(=O)NCCCC(=O)O)c1OC returned FGF22 binding 43*, ERAP1 HTS inh 0, RAD52 inh -4, DENV2 CPE 11 and AF4-AF9 inh -1.
COc1ccc(S(=O)(=O)N(C)C[C@H]2OCCCC[C@@H](C)Oc3ccc(NC(=O)Nc4cccc5ccccc45)cc3C(=O)N([C@H](C)CO)C[C@@H]2C)cc1 was read as FGF22 binding 1, ERAP1 HTS inh -6, RAD52 inh 4, DENV2 CPE 2 and AF4-AF9 inh -18.

Screening data deposited in PubChem BioAssay by Broad Institute.
